Assay outcomes as filed in PubChem BioAssay.
HT1080 IDH1KD tx – toxicity to HT-1080 IDH1 knockdown cells (counter line); HT-1080 IDH1 knockdown viability, ATP luminescence, 48 h; Potency, µM (doses to about 46.1 µM), for the others: top-dose activity, negative = toxicity, actives largely listed as cytotoxic; actives 2% (n = 360,000);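 note: potency is the fitted concentration of half-maximal effect; 0% = DMSO wells and -100% = cell-free medium wells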
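Knockdown cells (IDH1KD HT-1080) received compounds 2 h after plating at 750 cells/well and were kept 48 h at 37 °C in 5% FBS RPMI. A CellTiter-Glo luminescence read gave % activity for curve fitting.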
HT1080-NT tox – kills 2HG-producing HT-1080-NT fibrosarcoma cells | HT-1080-NT fibrosarcoma viability, CellTiter-Glo ATP luminescence, 48 h | Potency, µM (top dose mostly 46.1 µM), for the others: at the highest dose activity, negative = less viability, most hits filed as cytotoxic | actives 1.6% (n = 360,000) | AID 686970;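 note: NT is the 2HG producing partner of a matched IDH1 knockdown line; potency is the fitted concentration of half-maximal effect; 0% = DMSO-treated cells and -100% = media-only wells without cells; nearly all actives have a fitted effect of over 55% in size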
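HT-1080-NT; 750 cells/well; 5% FBS RPMI; 48 h compound, 37 degrees C; CellTiter-Glo luminescence; curve fitting and curve-class assignment.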
TDP1 cell CPT – DT40-hTDP1 cell growth loss with CPT. actives 12% (n = 420,000). Potency, µM (titrated, usually from 46.2 µM), for inactives: top-dose activity change, negative = growth inhibition, actives largely listed as inhibitors. chicken DT40 Tdp1-/-;hTDP1 cells + 20 nM CPT, ATP luminescence, 48 h; note: potency is the fitted concentration of half-maximal effect; nearly all actives have a fitted effect of over 55% in size
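Cell growth measured by CellTiter-Glo luminescence after a minimum 48 h, 37 C compound exposure with 20 nM CPT in Tdp1-knockout DT40 cells stably expressing hTDP1, seeded 400/well; qHTS titration format.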
DT40 TDP1 no CPT – qHTS for Inhibitors of human tyrosyl-DNA phosphodiesterase 1 (TDP1): qHTS in cells in absence of CPT. Potency, µM (series often up to 46.2 µM), for inactives: top-dose activity change, negative = growth inhibition, usual class: inhibitors. DT40 Tdp1-/- hTDP1 cells, no CPT, ATP luminescence, 48 h. actives 15% (n = 420,000); note: potency is the fitted concentration of half-maximal effect; nearly all actives have a fitted effect of over 55% in size
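Seeded 400 DT40-hTDP1 cells/well (vehicle DMSO, no 20 nM CPT); pinned compounds; ≥48 hr at 37 °C; CellTiter-Glo luminescence as viability measure.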
IL1B secr inh – blocks inflammasome-driven IL-1 beta release; AID 743279; activity change, % at 57.5 µM; actives 4.7% (n = 360,000); THP-1 LPS/ATP IL-1B secretion, AlphaLISA, 16 h; active compounds read low; in the data active = activity change below about -50%; inconclusive = mostly about -30% to -49%
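Secreted IL-1B measured by AlphaLISA bead assay after 16 h compound exposure of THP-1 cells; compounds (final up to 57.5 uM) added 1 h before LPS (250 ng/mL) and ATP (1.25 mM) stimulation; lower signal means less secretion.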
* = called active by the depositor; ? = inconclusive; · = no result given; [ ] = remark or other dose. Only some compounds are listed: those with a hit (about 19% of all), similar ones and a draw of the others. Unless noted, calls come from the whole dose curve; as a rule, active = well fitted curve in the direction sought with a large enough effect; inconclusive = small, poorly fitted or top-dose-only effect, or another doubt; inactive = no such curve, though single readings can be large; an effect the other way counts as inactive or inconclusive. Unless noted, % is set by controls: 0 for no effect and ±100 for the full control effect.

SMILES | HT1080 IDH1KD tx | HT1080-NT tox | TDP1 cell CPT | DT40 TDP1 no CPT | IL1B secr inh
CCOC(=O)C1CCN(C(=O)c2ccccc2)C(CC)C1=O (centres undefined) | -1.5% | -0.3% | -14.4% | ? | -3.8
CCC(CC)C(=O)NCc1nc2cccnc2n1Cc1ccc(F)cc1 | · | · | -12.4% | -22.5% | ·
COc1cc(C2C(C(=O)OC(C)C)=C(C)N=C3SCCC(=O)N32)ccc1OCc1ccccc1 (centres undefined) | · | · | 13µM* | 29.1µM* | ·
O=C(O)c1cc(S(=O)(=O)NCCOc2ccccc2)ccc1Cl | 15.9% | 19.5% | -2.6% | 13.5% | 3.3
CC1CN(C(=S)NC(=O)c2ccc([N+](=O)[O-])cc2)CC(C)O1 (centres undefined) | 6.6% | 6.2% | 5.6% | 1.2% | 25.4
Cc1ccc(C)c(N2CCN(C(=O)c3ccc4nc(-c5ccco5)c(-c5ccco5)nc4c3)CC2)c1 | ? | ? | ? | 23.1µM* | ?
O=C1C(c2ccc(F)cc2)N(Cc2ccc3c(c2)OCO3)C(=O)CN1C1CCCCCC1 (centres undefined) | 6.5% | 1.6% | ? | 14.6µM* | -14.2
COc1ccc2oc(C(=O)OCC(=O)NCCN3C(=O)CSC3=O)c(C)c2c1 | -0.1% | 0.2% | 0.8% | -19.9% | 12.1
Cc1cccc2cc(C#N)c(NCCNS(=O)(=O)c3ccc4c(c3)OCCO4)nc12 | -27.1% | -25.2% | -16.9% | -2.0% | 9.3
CC[C@]1(C(=O)OC)[C@H]2C(=O)N(Cc3ccccc3)C(=O)[C@H]2[C@H]2CN=C(SCC3CC3)N21 | 11.0% | 11.1% | ? | ? | 48.0
CCOC(=O)C1=C(COC(=O)c2cc(Br)c(Br)s2)NC(=O)NC1C (centres undefined) | -11.6% | -3.1% | -6.8% | -20.1% | 9.8
CCOc1ccc(CCNC(=O)c2ccc3c(c2)N(Cc2ccc(C)cc2)CCS3)cc1 | · | · | 18.4µM* | ? | ·
COc1cc(C(=O)Nc2cccc(-c3nc4ccccc4o3)c2C)cc(OC)c1OC | 2.6% | 2.2% | -0.7% | -11.9% | 14.0
COc1ccc(-c2csc(Nc3ccccc3)[n+]2Cc2ccccc2)cc1 | -8.6% | -14.0% | ? | 14.6µM* | -26.9
CCCCCCn1c(=O)n2n(c1=O)[C@@H]1CN(S(=O)(=O)c3ccc(C)cc3)C[C@]1(O)[C@@H](OC(=O)NCC1CCCCC1)C2 | ? | ? | ? | 16.4µM* | ?
CC(C)NC(=O)c1ccc2c(=O)n(CC3CCCO3)c(=S)[nH]c2c1 (centres undefined) | -0.4% | 1.7% | 2.7% | -24.9% | 15.5
COc1cccc(CNC(=O)CN2C(=O)CSc3c2c(C)nn3-c2ccccc2)c1 | · | · | -24.5% | -28.5% | ·
O=C(Nc1cccc2ccccc12)c1ccc([N+](=O)[O-])cc1 | -10.2% | -13.2% | -6.6% | ? | -15.2
CCCCOP(=O)(OCCCC)C1(NS(=O)(=O)c2ccccc2)C=CC(=O)c2ccccc21 (centres undefined) | 23.1µM* | 20.6µM* | 16.4µM* | 23.1µM* | 5.6
O=C(Nc1ccccn1)c1cc(-c2ccc(Cl)s2)nc2ccccc12 | -18.7% | -18.2% | ? | ? | 12.4
Cc1ccccc1S(=O)(=O)Cc1ccc(C(=O)N2CCN(c3ccc(F)cc3)CC2)o1 | -26.0% | -22.3% | 16.4µM* | ? | 0.9
COc1cccc(-c2c(C(=O)N/N=C(\C)c3cccs3)nnn2-c2nonc2N)c1 | 1.5% | 12.7% | 16.4µM* | ? | 1.2
O=C(OCC1CCCO1)c1ccc2c(c1)N(Cc1cccc(Cl)c1)C(=O)c1ccccc1S2(=O)=O (centres undefined) | · | · | ? | -27.1% | ·
O=C(NCc1cccnc1)c1ccccc1[N+](=O)[O-] | -6.6% | -6.8% | 18.9% | -20.4% | 13.3
CCCn1c(SCC(=O)N2CCc3ccccc3C2)nc2c1c(=O)n(C)c(=O)n2C | 0.9% | 3.8% | ? | ? | 22.3
SMILES | HT1080 IDH1KD tx | HT1080-NT tox | TDP1 cell CPT | DT40 TDP1 no CPT | IL1B secr inh
COC(=O)c1cc(Nc2cc(C)c3ccc(O)cc3n2)cc(C(=O)OC)c1 | -9.4% | -0.9% | ? | -26.7% | -65.3*
CCN1CCN(C(c2ccc(OC)cc2)C(O)C(=O)c2c[nH]c3ccccc23)CC1 (centres undefined) | -0.6% | -1.0% | -22.4% | -12.2% | 31.9
O=C(NCc1cccc(Cl)c1)c1ccc2c(Cl)c3c(nc2c1)CCCC3 | · | · | ? | 14.6µM* | ·
CCOc1ccc(-c2nc(SCC(=O)Nc3ccc4c(c3)OCO4)c(-c3ccc(F)cc3)[nH]2)cc1 | · | · | -18.6% | ? | ·
COCCNCC1C(Oc2ccc(Cl)cc2)C(=O)N1c1ccccc1C (centres undefined) | -2.4% | -0.1% | ? | ? | -17.0
COCCNC(=S)N/N=C(\C)c1ccc(OC(F)F)cc1 | 0.1% | 1.8% | 16.4µM* | 2.5% | -11.3
CCCC1=C(C(=O)OCC)C(c2ccco2)C(C#N)=C(N)O1 (centres undefined) | -6.8% | -5.0% | ? | 3.9% | ?
CCO[C@@H]1OC(C(=O)Nc2ccccc2)=C[C@H](C2CC2)[C@H]1CCCO | 21.1% | 8.6% | ? | ? | 6.1
COc1ccccc1C1CCN(C(=O)c2cccs2)CC1 | 3.1% | -0.4% | -11.2% | -18.6% | -53.5*
OC[C@H]1O[C@@](CO)(O[C@H]2O[C@H](CO)[C@@H](O)[C@H](O)[C@H]2O)[C@@H](O[C@H]2O[C@H](CO)[C@@H](O)[C@H](O)[C@H]2O)[C@@H]1O | 2.7% | 14.5% | -4.4% | 1.6% | -6.2
N#Cc1cc(C(=O)c2cc(F)ccc2O)cn(Cc2ccccc2)c1=O | -7.5% | -5.3% | -1.4% | ? | -7.3
CC(=O)OC[C@@H]1CN(Cc2ccccc2)C[C@H](n2cnc3c(NCc4ccc(F)cc4)ncnc32)O1 | 11.8% | -6.3% | ? | -28.2% | -3.1
Cc1cc(C)c(S(=O)(=O)Nc2ccc(N(C)C)cc2)c(C)c1-n1cnnn1 | -16.9% | -10.1% | 29.1µM* | 16.4µM* | -16.3
Cc1cc(C)c(NC(=O)c2sc3nc4c(cc3c2N)C(=O)CC(C)(C)C4)c(C)c1 | -0.6% | 3.4% | ? | 18.4µM* | -22.9
CCc1ccc(CN(C)C(=O)c2cc(S(=O)(=O)N3CCN(CC)CC3)ccc2Cl)cc1 | -10.0% | -7.8% | ? | 18.4µM* | -67.0*
O=C(CSc1ccc2ccccc2c1)NCCc1ccc(O)c(O)c1 | ? | -27.3% | 16.4µM* | 23.1µM* | -52.9*
O=C(NC12CC3CC(CC(C3)C1)C2)C12CC3CC(C1)CC(n1cnc(Cl)n1)(C3)C2 | 13.2% | 13.7% | 20.6µM* | 16.4µM* | 31.1
C/C(=N\NC(=O)c1c(Br)c(C)nn1C)c1cccc(NC(=O)c2ccccc2C)c1 | 15.5% | 23.6% | ? | ? | -8.4
CC1CCC(NC(=O)c2ccc3c(c2)N(Cc2ccccc2F)C(=O)c2ccccc2S3(=O)=O)CC1 (centres undefined) | · | · | -10.9% | ? | ·
CCOC(=O)C1CCN(C(=O)Cn2nc(C)n3c(cc4sccc43)c2=O)CC1 | · | · | -20.9% | ? | ·
Cc1ccc(S(=O)(=O)N2C[C@H]3[C@H]4C(=O)N(Cc5ccccc5)C(=O)[C@H]4CC(=O)[C@H]3[C@@H]2c2ccccc2Cl)cc1 | 3.9% | 28.8% | -28.0% | ? | -5.9
COCCNCCCCOc1ccc(Br)cc1C | -26.5% | ? | ? | 23.1µM* | -29.3
COc1ccc(-c2cn3c(C)c(C(=O)Nc4cc(NC(C)=O)ccc4OC)sc3n2)cc1 | ? | ? | 13µM* | 9.2µM* | 5.0
CCC1(c2ccc(F)cc2)NC(=O)N(CC(=O)N2CCN(S(=O)(=O)c3ccc(C)cc3)CC2)C1=O (centres undefined) | 2.4% | 2.2% | -9.4% | -21.8% | 2.3
O=c1ccc2cc(S(=O)(=O)NCc3ccc(Cl)cc3)ccc2[nH]1 | · | · | -20.0% | -23.9% | ·
